Compound activity deposited in PubChem BioAssay by several laboratories.
Shown are actives, neighbours in structure and some others; about 4.4% of the full set was active somewhere.
tim10-1 inh – growth inhibitors of tim10-1 mutant yeast, primary screen, luminescence, uHTS; inhibition, % at 20 µM; AID 463190, 2010; S. cerevisiae tim10-1 ts strain growth, BacTiter-Glo, 24 h; hit rate 2.2% among 330,000;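 active = inhibition of at least 40%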;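 also: mutant grown at 25 °C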
tim23-1 inh – growth inhibitors of tim23-1 mutant yeast, primary screen, luminescence, uHTS. hit rate 1.3% among 330,000. inhibition, % at 20 µM. S. cerevisiae tim23-1 growth, BacTiter-Glo luminescence, 24 h;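 active = growth inhibition of the mutant yeast at or above 50%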;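 also: temperature-sensitive mutant grown at 25 °C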
SKKanGAS inh – S. pyogenes SKKanGAS growth inhibitors in kanamycin, primary screen, streptokinase expression inhibitor project, SKKanGAS strain, BacTiter-Glo luminescence | hit rate 1.3% among 300,000 | AID 1662, 2009 | 6 h | inhibition, % at 7.5 µM;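 active = mean replicate score, as percent of positive control median, at least 50; inconclusive = mean below 50 but one replicate at or above 50; inactive = mean and every replicate below 50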;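 also: strain carries kanamycin resistance gene driven by streptokinase promoter and grows in 40 µg/ml kanamycin; loss of luminescence reflects streptokinase promoter inhibition or plain growth inhibition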
TIM10 inh – growth inhibitors of isogenic TIM10 control yeast, primary screen, counter-screen for tim10-1 yeast inhibitor project, luminescence, uHTS | S. cerevisiae TIM10 strain growth, BacTiter-Glo luminescence, 24 h | inhibition, % at 10 µM | hit rate 1.4% among 330,000 | AID 463195, 2010;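 active = inhibition of 40% or more at the single tested concentration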;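 also: wild-type TIM10 isogenic control strain grown at permissive 25 °C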
PfHsp90 yeast 2 – growth inhibition of PfHsp90-expressing yeast, primary screen, antimalarial PfHsp90 inhibitor project, S. cerevisiae, BacTiter-Glo luminescence, single point, set 2; hit rate 0.32% among 310,000; inhibition, % at 9.4 µM; AID 504621, 2011; BacTiter-Glo ATP, 48 h; yeast lacking PDR1 and PDR3 efflux regulators;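 active = every replicate shows inhibition above about 80%, whatever the replicate mean, limit read from the data; inconclusive = mean inhibition reaches the set limit but some replicate falls short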
tim10-1 conf – growth inhibitors of tim10-1 mutant yeast, confirmation, single concentration, luminescence, S. cerevisiae; shares compounds with tim10-1 inh; S. cerevisiae tim10-1 ts strain growth, BacTiter-Glo, 24 h; inhibition, % at 20 µM; hit rate 56% among 7,400;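 active = inhibition of yeast growth at or above a set limit in either of two repeat tests at 20 µM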;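 also: tim10-1 mutant grown at permissive 25 °C to find synthetic lethal compounds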
TIM10 conf – growth inhibitors of wild-type TIM10 yeast, confirmation, counter-screen for tim10-1 synthetic lethality project, single concentration, luminescence, S. cerevisiae; shares compounds with TIM10 inh; S. cerevisiae tim10 strain growth, BacTiter-Glo luminescence, 24 h; inhibition, % at 10 µM; hit rate 63% among 4,600;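 active = inhibition of yeast growth at or above a set limit in either of two replicates at 10 µM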; also: this counterscreen used the strain with wild-type TIM10
tim23-1 confirm – tim23-1 mutant yeast growth inhibitors, confirmation, luminescence, single concentration. S. cerevisiae tim23-1 growth, BacTiter-Glo luminescence, 24 h. inhibition, % at 20 µM. shares compounds with tim23-1 inh. hit rate 83% among 4,400;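 active = inhibition above about 39% in either of two replicate wells at 20 µM, limit read from the data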;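 also: temperature-sensitive tim23-1 mutant grown at 25 °C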
Each line names hits and unclear results; the compound was inactive in the other large screens (follow-up assays come after a bar, where shown).

CC(C)Cn1c(N)c(C(=O)COC(=O)c2c(O)c(Cl)cc(Cl)c2Cl)c(=O)n(C)c1=O	tim10-1 inh 41.8, tim23-1 inh 50.9 (no result: SKKanGAS inh) | tim10-1 conf inactive | tim23-1 confirm 57.5
Oc1ccc(-c2nccc(-c3ccc(F)cc3)n2)cc1	tim10-1 inh 51.9, tim23-1 inh 62.2 | tim10-1 conf 53.8 | tim23-1 confirm inactive
O=C1NC(=O)C2(Br)Nc3ccc(Br)cc3C(=O)C2N1 (stereo unspecified)	none (no result: tim10-1 inh, tim23-1 inh, SKKanGAS inh, TIM10 inh)
CCCn1nc(C(=O)Nc2ccc(N3CCOCC3)cc2)c2ccccc2c1=O	none (no result: SKKanGAS inh)
CCCCCC/C(=N/O)c1ccccn1	tim10-1 inh 42, tim23-1 inh 60, SKKanGAS inh 94, TIM10 inh 57 | tim10-1 conf inactive | TIM10 conf inactive | tim23-1 confirm 52
O=C(NC1CC1)c1sc2cc(Cl)ccc2c1Cl	none
CC(=O)c1c(C)[nH]c(C(=O)OCC(=O)c2c[nH]c3ccccc23)c1C	none (no result: SKKanGAS inh)
CN(C)C(CNC(=O)c1ccccc1OCc1ccc(Cl)cc1)c1ccco1 (stereo unspecified)	none
COc1ccccc1C(=O)O/N=C(\N)c1ccccc1Cl	tim10-1 inh 41, tim23-1 inh 52 | tim10-1 conf 40 | tim23-1 confirm inactive
Nc1cccc2c1C(=O)N(C(=O)/C=C/c1ccc(F)cc1)C2=O	tim10-1 inh 58.8, tim23-1 inh 74.2, TIM10 inh 49.3 | tim10-1 conf 60.8 | TIM10 conf 47.0 | tim23-1 confirm 86.1
Clc1ccc(-c2n[nH]c3c2CCC3)cc1Cl	tim10-1 inh 55.8, tim23-1 inh 59.2, SKKanGAS inh 87.7, TIM10 inh 49.4 | tim10-1 conf 48.5 | TIM10 conf 56.7 | tim23-1 confirm inactive
Cc1ccc(NC(=O)c2ccc([N+](=O)[O-])o2)cc1C	none
Cn1cc(/C=C2\SC(=O)N(c3ccccc3)C2=O)c2ccccc21	none
Cc1ccc(N=Cc2c(C)[nH]n(-c3nc4ccccc4[nH]3)c2=O)cc1	tim10-1 inh 62, tim23-1 inh 65, SKKanGAS inh 66, TIM10 inh 44, PfHsp90 yeast 2 91 | tim10-1 conf 60 | TIM10 conf inactive | tim23-1 confirm 68
N/C(=N\OC(=O)c1cccc(F)c1)c1ccccn1	none
COc1ccccc1C/C(N)=N/OC(=O)c1ccc(C)c([N+](=O)[O-])c1	tim10-1 inh 69, tim23-1 inh 75, TIM10 inh 86 | tim10-1 conf 43 | TIM10 conf 86 | tim23-1 confirm 42
CC(=O)CC(=O)Nc1ccc(Cl)cn1	none
CC(CCCCCCCCC(=O)O)N(CCO)C(=O)OC(C)(C)C (stereo unspecified)	none (no result: SKKanGAS inh)
Cc1cc(Nc2ccccc2)nc(-c2ccccc2O)n1	tim10-1 inh 63.1, tim23-1 inh 65.3, TIM10 inh 55.9 | tim10-1 conf 55.2 | TIM10 conf 65.8 | tim23-1 confirm 68.1
COc1ccc(NS(=O)(=O)c2ccc(N3CCOCC3)c(N)c2)cc1	none (no result: SKKanGAS inh)
O=C(Nc1ccccc1C(=O)NC1CC1)c1ccc([N+](=O)[O-])o1	tim10-1 inh 48.0, tim23-1 inh 63.6 (no result: SKKanGAS inh) | tim10-1 conf 33.8 | tim23-1 confirm 65.7
COc1ccc(C(=O)c2c(C(F)(F)F)oc3c2C(=O)c2ccccc2C3=O)cc1	tim10-1 inh 55.3, tim23-1 inh 78.5, SKKanGAS inh 97.0, TIM10 inh 50.6 | tim10-1 conf 52.2 | TIM10 conf 75.9 | tim23-1 confirm 73.2
Cc1nc2ccccc2n1C(=O)c1ccc(Cl)cc1[N+](=O)[O-]	tim10-1 inh 48, tim23-1 inh 50 | tim10-1 conf 33 | tim23-1 confirm 39
